This is part of a sample that, as a whole, favours compounds with a hit. Of some 83,000 tested, about 20% had one in any assay.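 Assay: single dose, 48 h. Readout: percent growth (0 = no net growth; negative = cell death). Active: <10.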 A number with no mark means an inactive call. Calls of active or inactive are those of the source.
Tests used:
Assay in all cases: NCI-60 one-dose screen, 48 h (100 = growth as untreated, 0 = no growth, -100 = all killed)
Conditions in all cases: 10 µM unless noted
[1] = test system: SR leukemia
[2] = test system: RPMI-8226 leukemia
[3] = test system: OVCAR-8 ovarian
[4] = test system: OVCAR-5 ovarian
[5] = test system: OVCAR-4 ovarian
[6] = test system: SK-OV-3 ovarian
[7] = test system: IGROV1 ovarian
[8] = test system: OVCAR-3 ovarian
[9] = test system: HS 578T breast
[10] = test system: NCI/ADR-RES ovarian

| Compound | growth [1] | growth [2] | growth [3] | growth [4] | growth [5] | growth [6] | growth [7] | growth [8] | growth [9] | growth [10] |
| --- | --- | --- | --- | --- | --- | --- | --- | --- | --- | --- |
| COc1ccc(C/C(C)=C(\c2ccc(O)cc2)c2ccc(OCCN3CCCCC3)cc2)cc1 | 22.1% | 71.9% | 90.7% | 83.2% | 87.1% | 105% | 80.6% | 88.9% | 86.8% | 90.5% |
| COc1ccc2c(O)c(/C=C3\N=Nc4ncccc43)oc2c1C[C@@H]1CCNC[C@H]1F | -22.1% (active) | -4.16% (active) | -20.5% (active) | 17% | -37.8% (active) | 15% | -2.07% (active) | -17.9% (active) | -1.31% (active) | 1.39% (active) |
| C[C@@H]1NC(=O)[C@H](Cc2ccccc2)N(Cc2cccnc2)C1=O | 96.9% | 105% | 102% | 96.7% | 102% | 99.2% | 107% | 110% | 94.3% | 104% |
| COc1cc(OC)c2c(=O)c3c(CC=C(C)C)cc(OC)c(O)c3oc2c1 | 53.2% | 81.7% | 88.6% | 96.2% | 98.5% | 96.6% | 91.7% | 92.8% | 88.7% | 78.8% |
| COc1ccc(/C=C2\CN(C(=O)C(Cl)Cl)C/C(=C\c3ccc(OC)c(OC)c3)C2=O)cc1OC | 6.16% (active) | -5.84% (active) | 19.1% | 10.6% | 19.8% | 48.3% | -43.9% (active) | -16.6% (active) | 21.1% | 13.7% |
| ClC(Cl)c1nc(-c2ccccc2)n2nc(-c3ccccc3)cc2n1 | 7.56% (active) | 0.699% (active) | 16.5% | 0.621% (active) | -10.8% (active) | 9.58% (active) | 52.7% | -28.3% (active) | -27.3% (active) | 6.09% (active) |
| COc1cc2c(cc1OCCCN1CCN(C(=S)SCCC(C#N)(c3ccccc3)c3ccccc3)CC1)N=C[C@@H]1CCCN1C2=O | -37.6% (active) | -19.3% (active) | -0.777% (active) | -46.2% (active) | -19.2% (active) | -7.04% (active) | -89.4% (active) | -89.3% (active) | -54.4% (active) | 22.3% |
| Cc1nn(-c2ccc([N+](=O)[O-])cc2)c2ncnc(N/N=C/c3ccccc3O)c12 | 4.55% (active) | 1.23% (active) | 14.5% | 55.8% | 16.5% | 3.11% (active) | 9.22% (active) | 27.3% | 44% | 6.28% (active) |
| O=S(O)c1cc(Cl)cc(Cl)c1OCc1ccccc1 | 92.6% | 93.1% | 97.6% | 99% | 113% | 102% | 109% | 107% | 95.4% | 103% |
| COc1ccc(-c2cc(-c3cc(OC)ccc3OC)nc(SCC(C)=O)c2C#N)cc1 | 32.1% | 33.2% | 80.8% | 84.1% | 69.6% | 59.9% | 83.9% | 66.4% | 76.1% | 52.1% |
| COc1ccc(/C=C/C(c2cc(OC)c(OC)c(OC)c2)n2cncn2)cc1O (stereo not given) | 5.67% (active) | 19.9% | 16% | 86.5% | 83.5% | 12.7% | 50.5% | 15.7% | 28.5% | 10.8% |
| Fc1ccc(/C=C/[C@@H]2C[C@@H](F)CCO2)cc1 | 61.1% | 67.6% | 98.4% | 89.7% | 119% | 102% | 103% | 113% | 84.8% | 103% |
| O=C(Cc1ccc(/C=C/C(=O)c2ncc[nH]2)cc1)Nc1cc(F)c(F)c(F)c1 | 14.9% | 0.541% (active) | 41.7% | 80.7% | 72.7% | 103% | 55.8% | 3.93% (active) | 37% | 66.5% |

Reference: PubChem BioAssay (NCI)
